A340 absorber = absorbance at 340 nm; compound absorbance at 340 nm, fold over control; fold change at 10 µM; 65,000 tested, under 10 active;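 active means at 10 µM dose, initial 340 nm absorbance at least 2 fold that of control wells; inactive means change under 2 fold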;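 further: initial absorbance extrapolated from kinetic A340 decline of NADH oxidation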
Spn DPM-DC inh = inhibitors of Streptococcus pneumoniae diphosphomevalonate decarboxylase. purified DPM-DC, PK/LDH coupled NADH fluorescence. calls only at 10 µM. 65,000 compounds, 0.49% hits. AID 556;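 active means the 320 compounds with the highest percent inhibition in the single-dose primary screen, excluding strongly autofluorescent ones, cut at about 32% in these data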;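 further: kinetic rate of NADH fluorescence loss reporting ADP formed by the decarboxylase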
PMK inhibit = inhibitors of Streptococcus pneumoniae phosphomevalonate kinase; purified PMK, PK/LDH-coupled NADH absorbance 340 nm; inhibition, % at 10 µM; 65,000 compounds, 0.49% hits; AID 539;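 active means top-ranked compounds by inhibition in the single 10 µM screen, taking a fixed number of the strongest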;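 further: 0% = full reaction with DMSO carrier and 100% = background rate without enzyme reaction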
Autofluor 339 = intrinsic fluorescence of library compounds, ex339/em460 – biochemical, MLSMR library, data from DPM-DC assay, artefact control, profiling panel; 65,000 compounds, 5.5% hits; compound autofluorescence, ex339/em460 nm, NADH buffer; stronger effect = higher value; 1 = no-compound wells, NADH background; AID 709; fluorescence fold increase at 10 µM;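 active means at 10 µM, mean starting fluorescence two-fold or more over control wells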;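 further: signal is the first read of a kinetic run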
Spn MK inh = blocks S. pneumoniae mevalonate kinase | purified MK, PK/LDH-coupled NADH absorbance 340 nm | inhibition, % at 10 µM | 65,000 compounds, 0.48% hits | AID 555;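 active means ranked among the strongest by inhibition in the single 10 µM screen, a fixed top-ranked set picked for dose follow-up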
NADH coupling = inhibitors of enzymes used to reach an NAD/NADH endpoint; coupled PK/LDH NADH assays, four targets; IC50, µM (top dose mostly 10 µM), without a hit: at the highest dose inhibition; 65,000 compounds, 0.02% hits;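 active means single-dose screening hits from any of four coupled enzyme assays that gave an IC50 when retested across doses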;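 further: the DPM-DC format reads NADH fluorescence rather than 340 nm absorbance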
An asterisk follows results filed as active; i = inactive; / = no result given; + = active, no number. This is a sample that favours compounds with a hit; in the whole collection about 6.8% have one here.

SMILES | A340 absorber | Spn DPM-DC inh | PMK inhibit | Autofluor 339 | Spn MK inh | NADH coupling
Cn1c(=O)n(C)c2cc(/C=N/n3cnnc3)ccc21 | 1.2 | i | 11 | 2.8* | 5 | 10%
CCOC(=O)C1CCN(S(=O)(=O)c2ccc3c4c(cccc24)C(=O)N3)CC1 | 1.1 | / | 8 | 2.1* | 5 | 7%
CCCc1c(C)c2ccc(OCC(C)=O)cc2oc1=O | 1.1 | / | 6 | 5.1* | 6 | 6%
CCN(CC)CCCNC(=O)c1cn(CCOC)c(=O)c2c1c1ccccc1n2C | 1 | / | 10 | 4.4* | 6 | 8%
Cc1ccc(-c2nn(CC(=O)NCCN3CCOCC3)c(=O)c3ccccc23)cc1 | 1.1 | i | 6 | 1.1 | 3 | 3%
CCCCn1c(=NC(=O)c2ccc3c(c2)OCO3)c(C#N)cc2c(=O)n3cccc(C)c3nc21 | 1.1 | i | 5 | 2.3* | 4 | 11%
Cc1cccc(-n2c(SCC(=O)NCc3ccco3)nnc2-c2ccco2)c1 | 0.99 | i | 15 | 1.1 | 0 | 6%
Cc1cc(N2CCOCC2)n2nc(C)c(-c3ccccc3)c2n1 | 1.1 | i | 17 | 1.1 | 9 | 9%
CCOC(=O)Cc1cn2c(=O)cc(CSCC(=O)Nc3ccc(C)c(C)c3)nc2s1 | 1.1 | i | 1 | 1.2 | 8 | 3%
COc1ccc(NC(=O)Cc2nnc(SCC(=O)Nc3cc(C)ccc3OC)n2C)cc1 | 1 | i | 5 | 1.1 | 4 | 3%
COc1ccccc1-c1nc(C#N)c(N2CCN(Cc3ccccc3)CC2)o1 | 1 | i | 13 | 3.1* | 12 | 18%
O=C(NC1CCS(=O)(=O)C1)OC1CCCCC1 (stereo not given) | 1 | i | 13 | 1.1 | 15 | 3%
CCCCCn1c(N)c(C#N)c2nc3ccccc3nc21 | 1.1 | / | 10 | 5* | 3 | 7%
CCc1c(C)c2cc(Cl)c(O)c(CN(C)C)c2oc1=O | 1.2 | / | 1 | 3.7* | 12 | 7%
CCOC(=O)N1CCN(C(=O)c2cnn3c(C(F)F)cc(-c4ccc(C)cc4)nc23)CC1 | 1.1 | i | 2 | 2.9* | 0 | 11%
Cc1c(/C(O)=C2/C(=O)C(=O)N(CCCN3CCOCC3)C2c2ccncc2)cnn1-c1ccccc1 (stereo not given) | 1 | i | 8 | 1.1 | 5 | 4%
CCCCCn1c(=NC(C)=O)c(C#N)cc2c(=O)n3ccccc3nc21 | 1.1 | / | 11 | 3.6* | 3 | 7%
Nc1nncn1C(=O)CCCOc1ccc(Cl)cc1Cl | 1.1 | i | 5 | 1.1 | 14 | 6%
O=C(NCc1cccnc1)C1CC(c2ccc(F)cc2)=NO1 (stereo not given) | 1 | i | 10 | 1.1 | 4 | 5%
CCOc1ccc(C(=O)OCC(=O)NCc2ccco2)cc1OCC | 0.99 | i | 13 | 1.1 | 7 | 9%
CC1CCc2cc(F)cc3c(=O)c(C(=O)O)cn1c23 (stereo not given) | 1 | i | 2 | 1 | 12 | 6%
CC(=O)c1sc(N2C(=O)c3oc4ccccc4c(=O)c3C2c2ccc(C)o2)nc1C (stereo not given) | 1.1 | i | 3 | 1.1 | 6 | 4%
CC(=O)Nc1cccc(NC(=O)c2oc3ccccc3c2C)c1 | 1 | i | 0 | 1.1 | 11 | 1%
C=CCNS(=O)(=O)c1ccc(OCC(=O)OCC)cc1 | 1 | i | 1 | 1.1 | 6 | 4%
COc1ccc2c(c1)c1ncn(Cc3ccco3)c(=O)c1n2C | 1 | / | 9 | 3.7* | 7 | 8%
SMILES | A340 absorber | Spn DPM-DC inh | PMK inhibit | Autofluor 339 | Spn MK inh | NADH coupling
Cc1nn(Cc2ccc(Cl)cc2Cl)c(C)c1NC(=O)c1nc2n(n1)C(C(F)F)CC(C)N2 (stereo not given) | 0.99 | i | 9 | 1.2 | 4 | 4%
O=c1cc(NCc2ccco2)c2ccccc2o1 | 1.1 | i | 0 | 1 | 6 | 5%
CCCc1ccc2c(N)c(C#N)sc2n1 | 1.1 | / | 8 | 2.1* | 5 | 7%
O=c1[nH]c2c(cc1CNCCN1CCOCC1)c(-c1cccc(F)c1)nn2-c1ccccc1 | 1.1 | i | 12 | 3.5* | 22 | 20%
Cc1ccnc(NC(=O)CCC(=O)N(CC(=O)NC2CCCCC2)c2ccc3c(c2)OCO3)c1 | 0.98 | i | / | 1.1 | 7 | 4%
CCC(=O)N(Cc1cc2cc(OC)ccc2[nH]c1=O)c1cc(C)ccc1C | 1 | + | 20 | 2.4* | 7 | 20%
O=C(NCCc1ccccc1)c1ccccc1NS(=O)(=O)N1CCCC1 | 1 | / | 6 | 3.4* | 5 | 6%
Nc1c(C(=O)Nc2ccc(Cl)cc2)oc2ccccc12 | 1.1 | / | 16 | 2.1* | 6 | 11%
O=C(c1cccn2c(=O)c3cc(Cl)ccc3nc12)N1CCOCC1 | 1.1 | / | 13 | 3.3* | 1 | 2%
c1ccc(-c2oc3ncnc(NCCN4CCOCC4)c3c2-c2ccccc2)cc1 | 1 | i | 4 | 2* | 2 | 5%
O=C(C1CCC1)N1CCN(Cc2ccccc2)CC1 | 0.94 | i | 7 | 1.1 | 11 | 6%
Cc1c(CCC(=O)O)c(=O)oc2cc(O)ccc12 | 1.1 | / | 0 | 2.1* | 0 | 0%
C=CCn1cnc2c(NCc3ccccc3)ncnc21 | 0.98 | i | 0 | 1 | + | 6%
COc1ccccc1-c1nc(C#N)c(N2CCN(C(c3ccccc3)c3ccccc3)CC2)o1 | 1.1 | / | 12 | 3.9* | 15 | 14%
O=C(CN1C(=O)c2cccc3cccc1c23)N1CCN(c2cccc(Cl)c2)CC1 | 1 | i | 10 | 2.4* | 8 | 16%
CCc1nc(N2CCOCC2)c(C#N)c2c1CCCC2 | 1 | i | 2 | 2* | 0 | 1%
Cc1cc(C)n(-c2nc3sc4c(c3c3nnc(SCC(N)=O)n23)CC(C)(C)OC4)n1 | 1.1 | i | 0 | 2.7* | 3 | 0%
COc1ccccc1-c1nnc(NC(=O)c2ccc(S(=O)(=O)N(C)Cc3ccccc3)cc2)o1 | 1 | / | 10 | 3* | 6 | 5%
O=c1oc2ccccc2cc1-c1cn2cccnc2n1 | 1.2 | / | 19 | 3.6* | 20 | 20%
CCC(=O)Nc1nc2ccccc2n1Cc1ccc(C)cc1 | 1 | i | 0 | 1.1 | 0 | 0%
COc1cc(NC(=O)c2ccc3c(c2)OCO3)c2ncccc2c1 | 1.1 | + | 7 | 3* | 5 | 19%
O=C(Cn1ncc2c(=O)oc3ccccc3c21)NC1CC1 | 0.99 | i | 10 | 1.1 | 3 | 4%
COc1ccc(CNC(=O)C(C)N(Cc2ccco2)C(=O)c2snc(C(N)=O)c2N)cc1 (stereo not given) | 1 | i | 13 | 2.2* | 12 | 13%
CCc1cc(=O)oc2cc(C)cc(O)c12 | 1.1 | i | 15 | 1.1 | 6 | 7%
CCN(CC)S(=O)(=O)c1ccc2c(c1)c(=O)c(C(=O)N1CCOCC1)cn2C | 1 | i | 12 | 0.99 | 4 | 6%
CN(CC(=O)NCc1cccs1)S(=O)(=O)c1cccc2nsnc12 | 1.1 | i | 16 | 1.1 | 4 | 7%
CC(C)(C)P(=O)(CO)c1ccccc1 (stereo not given) | 1.1 | i | 0 | 1.1 | 11 | 4%

From PubChem BioAssay
